# Results taken from PubChem BioAssay (Tox21).
# Inconclusive results are not listed. Entries that show only a call come without a potency. Values without a mark were called inactive. The source made the active and inactive calls. Unless noted, calls follow the shape of the dose curve; as a rule, active = well fitted curve in the direction sought with a large enough effect in the repeat runs; inconclusive = weak or mixed curves; inactive = no such curve, though single readings can be large; an effect the other way counts as inactive or inconclusive.
# Columns and labels:
# [1] = qHTS assay to identify small molecule antagonists of the estrogen related receptor (ERR) signaling pathway from Tox21 library - cell viability counter screen (AID 1224834); also: nearly all actives have a fitted effect of over 30% in size
# How it was run: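 ERR reporter cells were plated 6 h before compound addition, then exposed to test compounds in DMSO for 17.5 h at 37 C. Viability was read as CellTiter-Fluor fluorescence after a 30-minute incubation at 37 C.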
# [2] = molecular target: Luciferin 4-monooxygenase (Photinus pyralis) (UniProt P08659); test: qHTS assay to identify small molecule inhibitors of firefly luciferase (AID 1224835); also: nearly all actives have a fitted effect of over 25% in size; also: potency is read from the fitted curve at half-maximal effect; as to activity change, negative = inhibition: series mostly up to about 120 µM
# Sequence of Luciferin 4-monooxygenase (Photinus pyralis) (P08659 whole entry, looked up): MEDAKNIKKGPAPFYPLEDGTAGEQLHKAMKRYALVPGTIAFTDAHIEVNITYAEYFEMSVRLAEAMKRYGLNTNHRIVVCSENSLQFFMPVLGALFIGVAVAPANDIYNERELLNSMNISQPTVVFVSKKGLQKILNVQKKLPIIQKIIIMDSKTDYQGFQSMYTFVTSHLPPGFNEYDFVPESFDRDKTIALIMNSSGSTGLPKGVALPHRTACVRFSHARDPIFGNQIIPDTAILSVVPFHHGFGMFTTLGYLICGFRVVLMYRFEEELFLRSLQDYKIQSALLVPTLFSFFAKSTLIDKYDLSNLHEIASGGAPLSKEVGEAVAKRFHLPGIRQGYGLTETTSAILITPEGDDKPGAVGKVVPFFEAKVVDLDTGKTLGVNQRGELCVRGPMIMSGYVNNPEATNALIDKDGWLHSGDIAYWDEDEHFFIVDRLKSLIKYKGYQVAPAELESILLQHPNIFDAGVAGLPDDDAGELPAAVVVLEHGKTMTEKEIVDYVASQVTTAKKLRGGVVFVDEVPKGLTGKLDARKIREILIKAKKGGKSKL
# How it was run: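 Biochemical qHTS: compounds run as interplate titrations against purified firefly enzyme, with D-luciferin and ATP each at its KM concentration. Light output recorded by CCD imaging.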
# [3] = qHTS assay to identify small molecule agonists of the constitutive androstane receptor (CAR) signaling pathway - cell viability counter screen (AID 1224836); also: series mostly up to about 92 µM; nearly all actives have a fitted effect of over 45% in size
# How it was run: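 Counter screen multiplexed with the CAR reporter readout: HepG2 cells co-transfected with hCAR and the CYP2B6-2.2kb construct receive a 15-concentration compound series and 0.75 uM PK11195 (final), then CellTiter-Fluor fluorescence is read after 23 h.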
# [4] = qHTS assay to identify small molecule antagonists of the constitutive androstane receptor (CAR) signaling pathway - cell viability counter screen (AID 1224837); also: series mostly up to about 92 µM; nearly all actives have a fitted effect of over 45% in size
# How it was run: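 HepG2 cells stably expressing hCAR and a CYP2B6-2.2kb reporter were plated and pre-incubated 4 hr at 37 C/5% CO2, then given compounds at 15 concentrations plus 50 nM CITCO (final). After 23 hr, viability was read by CellTiter-Fluor fluorescence.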
# [5] = molecular target: Nuclear receptor subfamily 1 group I member 3 (Homo sapiens) (UniProt Q14994); test: qHTS assay to identify small molecule antagonists of the constitutive androstane receptor (CAR) signaling pathway (AID 1224838); also: nearly all actives have a fitted effect of over 40% in size
# Sequence of Nuclear receptor subfamily 1 group I member 3 (Homo sapiens) (Q14994 whole entry, looked up): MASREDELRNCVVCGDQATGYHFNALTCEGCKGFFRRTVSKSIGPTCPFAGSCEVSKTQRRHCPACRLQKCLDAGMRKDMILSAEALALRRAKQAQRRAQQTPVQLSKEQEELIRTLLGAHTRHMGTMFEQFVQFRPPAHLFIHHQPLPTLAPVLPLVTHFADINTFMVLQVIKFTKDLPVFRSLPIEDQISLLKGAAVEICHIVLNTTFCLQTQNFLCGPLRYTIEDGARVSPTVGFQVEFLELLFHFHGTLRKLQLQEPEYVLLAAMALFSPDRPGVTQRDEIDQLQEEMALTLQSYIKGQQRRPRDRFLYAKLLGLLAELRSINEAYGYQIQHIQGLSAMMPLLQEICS
# How it was run: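 HepG2 cells stably co-transfected with hCAR and a CYP2B6-2.2kb luciferase reporter were seeded 4 h before compound addition at 15 concentrations. Cells were stimulated with 50 nM CITCO (final) for 24 h at 37 C; luciferase luminescence was then read.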
# [6] = molecular target: Nuclear receptor subfamily 1 group I member 3 (Homo sapiens) (UniProt Q14994); test: qHTS assay to identify small molecule agonists of the constitutive androstane receptor (CAR) signaling pathway (AID 1224839); also: nearly all actives have a fitted effect of over 15% in size; also: potency is read from the fitted curve at half-maximal effect; as to activation: series mostly up to about 92 µM
# How it was run: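 A 15-concentration quantitative screen uses HepG2 cells co-transfected stably with human CAR and CYP2B6-2.2kb reporter. Treatment lasts 24 h with 0.75 uM PK11195 final present; ONE-Glo luminescence is the signal.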
# [7] = qHTS assay to identify small molecule antagonists of the estrogen related receptor signaling pathway with the pleiotropic PPARgamma coactivator (PGC) from Tox21 10K library - cell viability counter screen (AID 1224840; active = well fitted cell-killing curve with a large enough effect in the repeat runs, not every such curve was filed as active; also: nearly all actives have a fitted effect of over 40% in size)
# How it was run: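 PGC/ERR cells were seeded at 2,000 cells/well and left 6 hours at 37 C/5% CO2 before pin-tool addition of compounds in DMSO. After 17.5 hours at 37 C, CellTiter-Fluor was added and fluorescence read 30 minutes later.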
# [8] = qHTS assay to identify small molecule antagonists of the estrogen related receptor signaling pathway with the pleiotropic PPARgamma coactivator (PGC) from Tox21 10K library (AID 1224841; call rule not given here; also: series mostly up to about 92 µM; actives are mostly falling curves and most rising ones were filed inactive; nearly all actives have a fitted effect of over 50% in size)
# How it was run: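 PGC/ERR reporter cells were seeded at 2,000 cells/well and held 6 hours at 37 C/5% CO2 before pin-tool addition of compounds in DMSO. After 18 hours at 37 C, One-Glo was added and luminescence read after 30 minutes at room temperature.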
# [9] = qHTS assay to identify small molecule agonists of the estrogen related receptor signaling pathway with the pleiotropic PPARgamma coactivator (PGC) from Tox21 10K library (AID 1224842); also: nearly all actives have a fitted effect of over 15% in size
# How it was run: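 PGC/ERR reporter cell line, 2,000 cells per well, incubated 6 h at 37 C before 23 nL compound in DMSO was added. After 18 h at 37 C, One-Glo luminescence read following 30 min at room temperature.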
# [10] = molecular target: Thyrotropin receptor (Homo sapiens) (UniProt P16473); test: qHTS assay to identify small molecule agonists of the thyroid stimulating hormone receptor (TSHR) signaling pathway (AID 1224843; calls by dose curve; also: nearly all actives have a fitted effect of over 45% in size)
# Sequence of Thyrotropin receptor (Homo sapiens) (P16473 whole entry, looked up): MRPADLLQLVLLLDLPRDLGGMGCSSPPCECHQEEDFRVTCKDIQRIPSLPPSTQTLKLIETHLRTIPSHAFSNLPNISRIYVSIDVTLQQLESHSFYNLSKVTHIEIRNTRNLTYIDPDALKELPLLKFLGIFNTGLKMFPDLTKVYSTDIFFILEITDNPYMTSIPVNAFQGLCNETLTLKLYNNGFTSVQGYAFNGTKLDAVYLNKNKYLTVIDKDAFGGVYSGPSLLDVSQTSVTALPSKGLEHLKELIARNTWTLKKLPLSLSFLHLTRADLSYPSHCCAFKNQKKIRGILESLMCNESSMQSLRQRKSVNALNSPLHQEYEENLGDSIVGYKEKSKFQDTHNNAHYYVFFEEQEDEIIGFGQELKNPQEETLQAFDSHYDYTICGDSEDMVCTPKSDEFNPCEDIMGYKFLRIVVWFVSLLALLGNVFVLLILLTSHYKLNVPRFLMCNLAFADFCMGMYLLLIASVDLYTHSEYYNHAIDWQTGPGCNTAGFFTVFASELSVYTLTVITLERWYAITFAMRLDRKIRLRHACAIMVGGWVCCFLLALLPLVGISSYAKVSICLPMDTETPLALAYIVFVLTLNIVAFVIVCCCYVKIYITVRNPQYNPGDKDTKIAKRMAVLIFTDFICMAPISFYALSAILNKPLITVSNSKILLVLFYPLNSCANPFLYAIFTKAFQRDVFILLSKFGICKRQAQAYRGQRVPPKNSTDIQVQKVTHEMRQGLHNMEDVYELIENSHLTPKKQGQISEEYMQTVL
# How it was run: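 Steps: seed 800 TSHR-HEK293 cells per well; add test compound and hold 30 min at ambient temperature; dispense cAMP-d2 then anti-cAMP cryptate; incubate 1 h at ambient; measure fluorescence intensity.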
compound,measurement,setting,value
CN(C)CCOCCO,Potency,[1],inactive
same,Potency,[2],inactive
same,Potency,[3],inactive
same,Potency,[4],inactive
same,outcome,[5],inactive
same,Potency,[6],inactive
same,outcome,[7],inactive
same,Potency,[8],inactive
same,outcome,[9],inactive
same,Potency,[10],inactive
CCCCCCCCOS(=O)(=O)O,Potency,[1],inactive
same,Potency,[2],inactive
same,Potency,[3],inactive
same,Potency,[4],inactive
same,outcome,[5],inactive
same,Potency,[6],inactive
same,outcome,[7],inactive
same,Potency,[8],inactive
same,outcome,[9],inactive
same,Potency,[10],inactive
C[Si](C)(C)C,Potency,[1],inactive
same,Potency,[2],inactive
same,Potency,[3],inactive
same,Potency,[4],inactive
same,outcome,[5],inactive
same,Potency,[6],inactive
same,outcome,[7],inactive
same,Potency,[8],inactive
same,outcome,[9],inactive
same,Potency,[10],inactive
BrCCCCCBr,Potency,[1],inactive
same,Potency,[2],inactive
same,Potency,[3],inactive
same,Potency,[4],inactive
same,outcome,[5],inactive
same,Potency,[6],inactive
same,outcome,[7],inactive
same,Potency,[8],inactive
same,outcome,[9],inactive
same,Potency,[10],inactive
O=C(OCc1ccccc1)C(=O)OCc1ccccc1,Potency,[1],inactive
same,Potency,[2],inactive
same,Potency,[3],inactive
same,Potency,[4],inactive
same,outcome,[5],inactive
same,Potency,[6],inactive
same,outcome,[7],inactive
same,Potency,[8],inactive
same,outcome,[9],inactive
same,Potency,[10],inactive
O=C(CS(=O)Cc1ccco1)NC/C=C\COc1cc(CN2CCCCC2)ccn1 (configuration not stated),Potency,[1],inactive
same,Potency,[2],inactive
same,Potency,[3],inactive
same,Potency,[4],inactive
same,outcome,[5],inactive
same,Potency,[6],inactive
same,outcome,[7],inactive
same,Potency,[8],inactive
same,outcome,[9],inactive
same,Potency,[10],inactive
Cc1nc2n(c(=O)c1CCN1CCC(c3noc4cc(F)ccc34)CC1)CCC[C@H]2O,"viability change, negative = cytotoxic",[1],0.131% [at 19 µM]
same,"activity change, negative = inhibition",[2],0.0649% [at 23.6 µM]
same,"viability change, negative = cytotoxic",[3],2.64% [at 19 µM]
same,"activity change, negative = cytotoxicity",[4],1.56% [at 19 µM]
same,"activity, negative = inhibition",[5],20.8% [at 19 µM]
same,activation,[6],-1.43% [at 19 µM]
same,"viability change, negative = cytotoxic",[7],11.2% [at 19 µM]
same,"activity, negative = inhibition",[8],-0.225% [at 19 µM]
same,activation,[9],-0.0623% [at 19 µM]
same,activation,[10],-7.95% [at 19 µM]
CC(C)(C)OC(=O)c1ccc(O)cc1,Potency,[1],inactive
same,Potency,[2],39.9 µM (active)
same,Potency,[3],inactive
same,Potency,[4],inactive
same,outcome,[5],inactive
same,Potency,[6],24.3 µM (active)
same,outcome,[7],inactive
same,Potency,[8],inactive
same,outcome,[9],inactive
same,Potency,[10],inactive
CCn1ccc(NS(=O)(=O)c2ccc(N)cc2)nc1=O,Potency,[1],inactive
same,Potency,[2],inactive
same,Potency,[3],inactive
same,Potency,[4],inactive
same,outcome,[5],inactive
same,Potency,[6],inactive
same,outcome,[7],inactive
same,Potency,[8],inactive
same,outcome,[9],inactive
same,Potency,[10],inactive
CC(C)(C)NC(N)=O,Potency,[1],inactive
same,Potency,[2],inactive
same,Potency,[3],inactive
same,Potency,[4],inactive
same,outcome,[5],inactive
same,Potency,[6],inactive
same,outcome,[7],inactive
same,Potency,[8],inactive
same,outcome,[9],inactive
COc1cc(C(=S)N2CCOCC2)cc(OC)c1OC,Potency,[1],inactive
same,Potency,[2],inactive
same,Potency,[3],inactive
same,Potency,[4],inactive
same,outcome,[5],inactive
same,Potency,[6],inactive
same,outcome,[7],inactive
same,Potency,[8],inactive
same,outcome,[9],inactive
same,Potency,[10],inactive
Cc1ccsc1/C=C/C1=NCCCN1C,Potency,[1],inactive
same,Potency,[2],inactive
same,Potency,[3],inactive
same,Potency,[4],inactive
same,outcome,[5],inactive
same,Potency,[6],inactive
same,outcome,[7],inactive
same,Potency,[8],inactive
same,outcome,[9],inactive
same,Potency,[10],inactive
CCOCCOCCOCC,Potency,[1],inactive
same,Potency,[2],inactive
same,Potency,[3],inactive
same,Potency,[4],inactive
same,outcome,[5],inactive
same,Potency,[6],inactive
same,outcome,[7],inactive
CNC(=O)[C@H]1O[C@@H](n2cnc3c(NCc4cc(Cl)ccc4OCc4cc(C)no4)ncnc32)[C@H](O)[C@@H]1N,Potency,[1],inactive
same,Potency,[2],inactive
same,Potency,[3],inactive
same,Potency,[4],inactive
same,outcome,[5],inactive
same,Potency,[6],inactive
same,outcome,[7],inactive
same,Potency,[8],inactive
same,outcome,[9],inactive
same,Potency,[10],inactive
N#Cc1ccc(C(=O)O)cc1,Potency,[1],inactive
same,Potency,[2],inactive
same,Potency,[3],inactive
same,Potency,[4],inactive
same,outcome,[5],inactive
same,Potency,[6],inactive
same,outcome,[7],inactive
same,Potency,[8],inactive
same,outcome,[9],inactive
C=CC(OCC)OCC,Potency,[1],inactive
same,Potency,[2],inactive
same,Potency,[3],inactive
same,Potency,[4],inactive
same,outcome,[5],inactive
same,Potency,[6],inactive
same,outcome,[7],inactive
C[C@H](CCC(=O)O)[C@H]1CC[C@H]2[C@@H]3C(=O)C[C@@H]4CC(=O)CC[C@]4(C)[C@H]3CC(=O)[C@]12C,Potency,[1],inactive
same,Potency,[2],inactive
same,Potency,[3],inactive
same,Potency,[4],inactive
same,outcome,[5],inactive
same,Potency,[6],inactive
same,outcome,[7],inactive
same,Potency,[8],inactive
same,outcome,[9],inactive
same,Potency,[10],inactive
COc1cc(NS(=O)(=O)c2ccc(N)cc2)nc(OC)n1,Potency,[1],inactive
same,Potency,[2],inactive
same,Potency,[3],inactive
same,Potency,[4],inactive
same,outcome,[5],inactive
same,Potency,[6],inactive
same,outcome,[7],inactive
same,Potency,[8],inactive
same,outcome,[9],inactive
CCCCCCOC(=O)CC,Potency,[1],inactive
same,Potency,[2],inactive
same,Potency,[3],inactive
same,Potency,[4],inactive
same,outcome,[5],inactive
same,Potency,[6],inactive
same,outcome,[7],inactive
same,Potency,[8],inactive
same,outcome,[9],inactive
CC(C)(C)c1n[nH]c(=S)n(N)c1=O,Potency,[1],inactive
same,Potency,[2],inactive
same,Potency,[3],inactive
same,Potency,[4],inactive
same,outcome,[5],inactive
same,Potency,[6],inactive
same,outcome,[7],inactive
same,Potency,[8],inactive
same,outcome,[9],inactive
same,Potency,[10],inactive
Cc1cccc(C)c1OCC(C)N (configuration not stated),Potency,[1],inactive
same,Potency,[2],inactive
same,Potency,[3],inactive
same,Potency,[4],inactive
same,outcome,[5],inactive
same,Potency,[6],inactive
same,outcome,[7],inactive
same,Potency,[8],inactive
same,outcome,[9],inactive
same,Potency,[10],inactive
O=C1c2ccccc2C(=O)N1CCl,Potency,[1],inactive
same,Potency,[2],inactive
same,Potency,[3],inactive
same,Potency,[4],inactive
same,outcome,[5],inactive
same,Potency,[6],inactive
same,outcome,[7],inactive
same,Potency,[8],inactive
same,outcome,[9],inactive
CCCOC(OCCC)OCCC,Potency,[1],inactive
same,Potency,[2],inactive
same,Potency,[3],inactive
same,Potency,[4],inactive
same,outcome,[5],inactive
same,Potency,[6],inactive
same,outcome,[7],inactive
same,Potency,[8],inactive
same,outcome,[9],inactive
CCCCN,Potency,[1],inactive
same,Potency,[2],inactive
same,Potency,[3],inactive
same,Potency,[4],inactive
same,outcome,[5],inactive
same,Potency,[6],inactive
same,outcome,[7],inactive
same,Potency,[8],inactive
same,outcome,[9],inactive
